Results taken from PubChem BioAssay (EPA / NIEHS).
Records with an inconclusive call do not appear. The source made the active and inactive calls. Rule for the calls: active = hit-call score of the fitted dose curve at least 0.9, where 1 is the maximum; inconclusive = response in the unintended direction; inactive = score below 0.9.

target: Androgen receptor (Homo sapiens) (UniProt P10275); assay: ATG_AR_TRANS: Attagene TRANS-FACTORIAL HepG2 Assay for human Androgen Receptor (AR) (AID 2282973); conditions: HepG2 Attagene TRANS-FACTORIAL AR reporter transcription
Sequence (P10275 whole entry, looked up, the tested form may be a part): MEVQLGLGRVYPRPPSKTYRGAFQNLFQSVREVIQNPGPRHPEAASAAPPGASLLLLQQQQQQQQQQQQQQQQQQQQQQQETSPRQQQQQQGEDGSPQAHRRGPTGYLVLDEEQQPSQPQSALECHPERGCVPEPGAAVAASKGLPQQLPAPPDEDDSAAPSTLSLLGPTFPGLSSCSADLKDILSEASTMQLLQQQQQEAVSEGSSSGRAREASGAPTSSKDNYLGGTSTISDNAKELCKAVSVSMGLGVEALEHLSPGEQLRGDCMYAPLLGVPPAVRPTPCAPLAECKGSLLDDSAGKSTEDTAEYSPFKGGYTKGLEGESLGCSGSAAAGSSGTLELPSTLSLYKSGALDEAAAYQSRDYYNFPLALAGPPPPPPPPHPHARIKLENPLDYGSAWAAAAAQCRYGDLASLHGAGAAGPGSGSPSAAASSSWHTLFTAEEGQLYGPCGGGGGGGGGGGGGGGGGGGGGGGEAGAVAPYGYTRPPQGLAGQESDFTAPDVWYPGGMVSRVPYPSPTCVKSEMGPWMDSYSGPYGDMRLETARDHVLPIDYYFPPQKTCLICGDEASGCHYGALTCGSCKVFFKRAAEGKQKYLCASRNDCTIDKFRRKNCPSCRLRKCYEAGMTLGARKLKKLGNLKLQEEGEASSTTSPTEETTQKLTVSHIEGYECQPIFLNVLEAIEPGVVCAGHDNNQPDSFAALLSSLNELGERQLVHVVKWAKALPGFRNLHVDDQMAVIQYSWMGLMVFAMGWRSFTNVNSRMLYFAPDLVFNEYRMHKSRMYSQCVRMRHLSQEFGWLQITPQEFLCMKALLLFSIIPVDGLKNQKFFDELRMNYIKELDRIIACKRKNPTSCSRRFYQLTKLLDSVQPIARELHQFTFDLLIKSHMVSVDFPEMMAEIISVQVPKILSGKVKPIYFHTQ
Method in brief: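 Steps: transfect HepG2 with multiple GAL4-UAS reporter transcription units (TRANS format, exogenous NR-Gal4 protein); dose 24 h; isolate RNA, reverse-transcribe, PCR-amplify, FAM-label, HpaI-digest; resolve by capillary electrophoresis. Positive direction vs DMSO.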

outcome, inactive:
O=C(O)C(F)(F)C(F)(F)OC(F)(F)F
C=CC(F)(F)C(F)(F)C(F)(F)C(F)(F)C(F)(F)C(F)(F)C(F)(F)C(F)(F)C=C
C[Si](Cl)(Cl)CCC(F)(F)C(F)(F)C(F)(F)C(F)(F)C(F)(F)C(F)(F)F
O=P(O)(O)OCCC(F)(F)C(F)(F)C(F)(F)C(F)(F)C(F)(F)C(F)(F)F
O=S(=O)(OCC(F)(F)F)C(F)(F)C(F)(F)C(F)(F)C(F)(F)F
O=S(=O)(OCCOC(F)(F)F)C(F)(F)F
O=C(O)C(F)(OC(F)(F)C(F)(OC(F)(F)C(F)(F)C(F)(F)F)C(F)(F)F)C(F)(F)F (configuration not stated)
OCC(F)(F)C(F)(F)C(F)(F)C(F)(F)C(F)(F)C(F)(F)C(F)(F)C(F)(F)C(F)(F)C(F)(F)C(F)(F)F
FC(F)(F)C(F)(F)C(F)(F)C(F)(F)C(F)(F)C(F)(F)CC[Si](Cl)(Cl)Cl
NC(=O)C(F)(F)C(F)(F)C(F)(F)C(F)(F)F
OCC(F)(F)C(F)(F)C(F)(F)C(F)F
O=C(O)C(F)(F)C(F)(F)C(F)(F)OC(F)(F)F
O=C(O)C(F)(F)C(F)(F)C(F)(F)C(F)(F)F
NC(=O)C(F)(F)C(F)(F)C(F)(F)C(F)(F)C(F)(F)C(F)(F)C(F)(F)F
FC(F)(F)C(F)(F)C(F)(F)C(F)(F)C(F)(F)C(F)(F)C(F)(F)C(F)(F)CCS
CN(CCO)S(=O)(=O)C(F)(F)C(F)(F)C(F)(F)C(F)(F)C(F)(F)C(F)(F)C(F)(F)C(F)(F)F
NS(=O)(=O)C(F)(F)C(F)(F)C(F)(F)C(F)(F)C(F)(F)C(F)(F)F
OCCCCC(F)(F)C(F)(F)C(F)(F)C(F)(F)F
OCCCC(F)(F)C(F)(F)C(F)(F)F
O=S(=O)(O)CCC(F)(F)C(F)(F)C(F)(F)C(F)(F)C(F)(F)C(F)(F)F
C=C(C)C(=O)OCCC(F)(F)C(F)(F)C(F)(F)C(F)(F)C(F)(C(F)(F)F)C(F)(F)F
OCC(F)(F)C(F)(F)C(F)(F)C(F)(F)C(F)(F)C(F)(F)F
